# Measured values as given in PubChem BioAssay (EPA / NIEHS).
# “And” between values parts separate entries of the source, which are not always exact repeats. Equal values may be shown once. Some structures have more than one record in an assay (separate samples or runs), and their calls can disagree. The source made the active and inactive calls. Rule for the calls: active = hit-call score of the fitted dose curve at least 0.9, where 1 is the maximum; inactive = score below 0.9.
# Read-out: Macrophage colony-stimulating factor (MCSF), CSF1 (gene 1435)
# Assay: BSK_hDFCGF_MCSF: BioMAP Diversity Plus: hDFCGF Assay for Macrophage colony-stimulating factor (MCSF) Biomarker Activity (AID 2283060)
# Settings: primary human foreskin fibroblasts; actives raise or lower the signal
# Description: BSK_hDFCGF is a cell-based, multiplexed-readout assay that uses foreskin fibroblast, a human skin primary cell, with measurements taken at 24 hours after chemical dosing in a 96-well plate.BSK_hDFCGF_MCSF is an assay component measured in the BSK_hDFCGF assay. It measures M-CSF antibody related to regulation of gene expression using ELISA technology.Data from the assay component BSK_hDFCGF_MCSF was analyzed into 1 assay endpoint. This assay endpoint, BSK_hDFCGF_MCSF, was analyzed with bidirectional fitting relative to DMSO as the negative control and baseline of activity. Using a type of binding reporter, gain or loss-of-signal activity can be used to understand changes in the signaling as they relate to the gene CSF1. Furthermore, this assay endpoint can be referred to as a primary readout, because this assay has produced multiple assay endpoints where this one serves a signaling function. To generalize the intended target to other relatable targets, this assay endpoint is annotated to the cytokine intended target family, where the subfamily is colony stimulating factor.
# The levels of cell surface (or secreted, indicated by the prefix "s") biomarker endpoints were measured by ELISA. Overt cytotoxicity to cells in confluent adherent cultures (all systems other than the BT system) was assessed by measuring total protein levels using sulforhodamine B (SRB) staining in parallel cultures at the time of biomarker measurements, indicated as SRB endpoints. For proliferation assays for adherent cell types, individual cell types are cultured at sub-confluence and relative cell numbers quantified by SRB staining at time points optimized for each system (48 h: 3C and CASM3C systems; 72 h: BT and HDF3CGF systems; 96 h: SAg system). SRB was performed by staining cells with 0.1% SRB after fixation with 10% TCA and reading wells at 560 nm.Viability and proliferation of PBMC (T cells) was quantified by Alamar Blue reduction for the SAg and BT systems. For PBMC viability (referred to as PBMC Cytotoxicity within the assay endpoint names), cells were plated (75,000/well in a 96-well plate) and then chemical samples added for 1 h before addition of activators, SEB and TSST-1 (20 ng/mL final concentration each). Cells were incubated for 90 h. Then, Alamar Blue (20 uL/well) (Invitrogen, Cat DAL1100) was added for 6 h, and the plates were read with a fluorescence microplate reader at 546/580 nm (excitation/emission). For PBMC proliferation, cells were plated and activated as above but incubated for only 16 h prior to addition of Alamar Blue. Plates were read after 6 h.
SMILES,outcome,AC50
O=NN(c1ccccc1)c1ccccc1,inactive,
Cc1cccc([N+](=O)[O-])c1,inactive,
O=C(O)C(F)(F)C(F)(F)C(F)(F)C(F)(F)C(F)(F)F,inactive,
C[C@]12CCC(=O)C=C1CC[C@@H]1[C@@H]2CC[C@]2(C)C(=O)CC[C@@H]12,inactive,
Cc1cccc(C)c1N,inactive,
CC(C)C(=O)OCC(C)(C)C(OC(=O)C(C)C)C(C)C (stereo not given),inactive,
CCSC(=O)N(CC)C1CCCCC1,inactive,
Oc1c(Cl)c(Cl)c(Cl)c(Cl)c1Cl,inactive,6.44 µM (active)
Clc1ccc(C(c2ccccc2Cl)C(Cl)(Cl)Cl)cc1 (stereo not given),,8.37 µM (active)
O=S(=O)(O)C(F)(F)C(F)(F)C(F)(F)C(F)(F)C(F)(F)C(F)(F)F,inactive,
c1cc2ccc3cccc4ccc(c1)c2c34,inactive,
Cc1ccccc1CO[C@@H]1C[C@@]2(C(C)C)CC[C@]1(C)O2,inactive,
CN(C)CCO,inactive,
Cc1cc(-c2ccc(N)c(C)c2)ccc1N,inactive,
Nn1cnnc1,inactive,
CCNc1nc(NC(C)C)nc(SC)n1,inactive,
Cc1ccccc1[N+](=O)[O-],inactive,
NS(=O)(=O)C(F)(F)C(F)(F)C(F)(F)C(F)(F)C(F)(F)C(F)(F)C(F)(F)C(F)(F)F,,14.8 µM (active) and 8.52 µM (active) and 8.29 µM (active)
Clc1ccc(C(Cl)(Cl)Cl)cc1,inactive,
N#Cc1ccc(N(CC(N)=O)CC(F)(F)F)cc1C(F)(F)F,inactive,

SMILES,outcome,AC50
CO/C=C(/C(=O)OC)c1ccccc1COc1cccc(C(F)(F)F)n1,,7.27 µM (active)
CCOCCOC(C)=O,inactive,
CCOP(=S)(OCC)SCSC(C)(C)C,inactive,
ClC1=C(Cl)[C@]2(Cl)[C@@H]3[C@@H](Cl)[C@H]4O[C@H]4[C@@H]3C1(Cl)C2(Cl)Cl,inactive,
Nc1ccc(-c2ccc(N)cc2)cc1,inactive,
CC#Cc1cc(C)nc(Nc2ccccc2)n1,inactive,
CCC(=O)O[C@H]1CC[C@H]2[C@@H]3CCC4=CC(=O)CC[C@]4(C)[C@H]3CC[C@]12C,,31.3 µM (active)
CC(C)(O)C(=O)Nc1ccc([N+](=O)[O-])c(C(F)(F)F)c1,inactive,
O=C(NC(=O)c1c(F)cccc1F)Nc1cc(Cl)c(OC(F)(F)C(F)F)c(Cl)c1,inactive,
Oc1ccc(Cl)cc1Cl,inactive,
CCCN(CCC)N=O,inactive,
O=C(O)C(F)(F)C(F)(F)C(F)(F)C(F)(F)C(F)(F)C(F)(F)C(F)(F)C(F)(F)C(F)(F)F,,30.4 µM (active) and 21.9 µM (active) and 21.6 µM (active)
CCC(C)c1cc([N+](=O)[O-])cc([N+](=O)[O-])c1O (stereo not given),,4.2 µM (active)
ClC(Cl)=C(c1ccc(Cl)cc1)c1ccc(Cl)cc1,,20 µM (active)
c1ccc(-c2ccccc2)cc1,inactive,
O=C(N[C@H]1CN2CCC1CC2)c1cc2ccoc2cn1,inactive,
O=C(O)C(F)(F)C(F)(F)C(F)(F)C(F)(F)C(F)(F)C(F)(F)C(F)(F)C(F)(F)F,inactive,
CCC(C)(c1ccc(O)cc1)c1ccc(O)cc1,inactive,
Cc1ccccc1O,inactive,
